NPR1 activator = GC-A (human) enzyme activation; HEK293 GC-A cells, cGMP TR-FRET, EC30 ANP; 0% at EC30 ANP, 100% saturating ANP; P16066; AID 1671463; activation, % at 10 µM; 370,000 compounds, 0.14% hits; in the data active = activation above about 40%
ADAM17 inh = inhibits human ADAM17; recombinant ADAM17, EDANS/DABCYL FRET peptide cleavage; 370,000 compounds, 0.83% hits; AID 720648; inhibition, % at 6.95 µM; P78536;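 active = inhibition above the mean of compounds lying between control limits plus 3 SD, set per campaign, cut at about 8.5% in these data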;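 also: 0% = DMSO-only wells as the low control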
ADAM10 inh = inhibitors of human ADAM10; O14672; recombinant ADAM10, EDANS/DABCYL FRET peptide cleavage, 3 h; inhibition, % at 7 µM; 370,000 compounds, 0.62% hits; AID 720582;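 active = inhibition above a per-campaign cutoff equal to the mean of compounds falling between control-based bounds plus 3 SD, cut at about 20% in these data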;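 also: 0% = DMSO wells while the 100% control is not disclosed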
NPR2 activator = GC-B (human) receptor activation; HEK293-GC-B cells, CNP EC30, cGMP TR-FRET; 0% at EC30 CNP, 100% saturating CNP; 370,000 compounds, 0.11% hits; activation, % at 10 µM;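 active = activation at 10 µM reaching about 35% in either raw or pattern-adjusted values, limit read from the data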
ADAM10 ctr = counter-screen for ADAM17 exosite inhibitors: inhibitors of human ADAM10. shares compounds with ADAM17 inh. recombinant ADAM10, EDANS/DABCYL FRET peptide cleavage, 3 h. inhibition, % at 6.95 µM. 2,900 compounds, 47% hits. AID 743256;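 active = mean inhibition over the triplicate runs exceeds the activity threshold set in the earlier primary screen, cut at about 20% in these data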;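 also: 0% = DMSO wells and 100% = marimastat wells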
ADAM17 confirm = human ADAM17 inhibition, confirmation. shares compounds with ADAM17 inh. recombinant ADAM17, EDANS/DABCYL QFRET peptide cleavage. inhibition, % at 6.95 µM. 2,900 compounds, 65% hits;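 active = mean inhibition across replicates above the hit cutoff set in the primary screen, cut at about 8.5% in these data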;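 also: 0% = DMSO wells and 100% = marimastat wells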
* hit, by the source's call. This is a sample that favours compounds with a hit; in the whole collection about 1.3% have one here.

COc1ccc(C2Oc3ccccc3C3=C2C(c2cccs2)n2ncnc2N3)cc1 (centres undefined) was read as NPR1 activator -19, ADAM17 inh 9.6*, ADAM10 inh 10, NPR2 activator -17, ADAM10 ctr -7 and ADAM17 confirm 9.3*.
For Cc1noc(C)c1NC(=O)Nc1cccc2c1O[C@H](CN(C)S(=O)(=O)c1ccccc1)[C@@H](C)CN([C@H](C)CO)C2=O the results were NPR1 activator 4, ADAM17 inh -6, ADAM10 inh -16 and NPR2 activator 2.
For COc1ccc(C(=O)N2CCCC(c3cc(C(=O)NCc4ccccc4)no3)C2)cc1 (centres undefined) the results were NPR1 activator -5, ADAM17 inh -2, ADAM10 inh -12 and NPR2 activator -1.
CCN(c1ccc(OC)cc1)S(=O)(=O)c1nnc(NC(=O)C2CCCCC2)s1 was read as NPR1 activator -2, ADAM17 inh 10*, ADAM10 inh 5, NPR2 activator 0, ADAM10 ctr -2 and ADAM17 confirm -1.
For CCCCCc1ccc(-c2n[nH]c(=O)c3ccccc23)cc1 the results were NPR1 activator 1, ADAM17 inh -4, ADAM10 inh -7 and NPR2 activator 2.
`COc1ccc(CNC(=O)[C@H](C)NC(=O)C2CCN(C(=O)[C@H](CCSC)NC(=O)OC(C)(C)C)CC2)cc1` gave NPR1 activator 3, ADAM17 inh 1, ADAM10 inh -3 and NPR2 activator 0.
For C/C(CC(=O)Nc1ccc2c(c1)OCCO2)=N\NC(=O)c1cccc(O)c1 the results were NPR1 activator -3, ADAM17 inh 2, ADAM10 inh 6 and NPR2 activator -1.
For CCC(C)(C)c1ccc(OCCCC[n+]2cccc(C)c2)c(C(C)(C)CC)c1 the results were NPR1 activator 11, ADAM17 inh 9.4*, ADAM10 inh 9, NPR2 activator -12, ADAM10 ctr 11 and ADAM17 confirm 6.
For O=[N+]([O-])c1cc([N+](=O)[O-])c(Oc2cccnc2Br)cc1NN1CCCCC1 the results were NPR1 activator 5, ADAM17 inh 11*, ADAM10 inh 3, NPR2 activator 18, ADAM10 ctr 26* and ADAM17 confirm 15*.
Cc1ccc[n+](CC(=O)Nc2nc3ccccc3s2)c1 was read as NPR1 activator 6, ADAM17 inh 2, ADAM10 inh -9 and NPR2 activator 2.
COc1ccccc1C1N(c2ccc(Cl)cc2)C(=O)C2CCCN21 (centres undefined) was read as NPR1 activator -10, ADAM17 inh 9.8*, ADAM10 inh 6, NPR2 activator -6, ADAM10 ctr -7 and ADAM17 confirm 3.
`COc1ccc(OC)c(NC(=O)C2(C)CCN2CCc2ccccc2)c1` (centres undefined) gave NPR1 activator -10, ADAM17 inh 0, ADAM10 inh 6 and NPR2 activator -4.
COC(=O)c1cc2c(c3c4ccccc4n(S(=O)(=O)c4ccccc4)c13)C(=O)N(C)C2 was read as NPR1 activator 2, ADAM17 inh -4, ADAM10 inh -17 and NPR2 activator 0.
CC(NC(C)c1ccccc1Cl)C(=O)Nc1cccc(S(=O)(=O)N2CCCCC2)c1 (centres undefined) was read as NPR1 activator -1, ADAM17 inh 11*, ADAM10 inh 3, NPR2 activator 3, ADAM10 ctr 16 and ADAM17 confirm 10*.
Screening Cc1ccc(C)c(N(CC(=O)Nc2ccccc2C(=O)NCc2ccco2)S(=O)(=O)c2ccccc2)c1 returned NPR1 activator -3, ADAM17 inh 9.6*, ADAM10 inh 12, NPR2 activator -9, ADAM10 ctr 23* and ADAM17 confirm 16*.
Screening CC(=O)C(N=Nc1ccccc1)(Sc1nnc(-c2ccccc2)n1-c1ccccc1)C(=O)Nc1ccccc1 (centres undefined) returned NPR1 activator -16, ADAM17 inh 4, ADAM10 inh 15 and NPR2 activator -9.
`O=C(Nc1cccc(Cl)c1)C1C2CCC3C(CCC21)C3(Cl)Cl` (centres undefined) gave NPR1 activator 5, ADAM17 inh 7, ADAM10 inh 14 and NPR2 activator -3.
For CC1(Cc2ccccc2Cl)C(=O)Nc2ccc(OC(F)(F)F)cc21 (centres undefined) the results were NPR1 activator -7, ADAM17 inh 13*, ADAM10 inh 13, NPR2 activator -2, ADAM10 ctr 21* and ADAM17 confirm 13*.
Screening C[C@@H]1CC=C[C@@H]2[C@H]1C(=O)N(Cc1ccccc1)[C@H]2c1cccc(Br)c1 returned NPR1 activator -14, ADAM17 inh 8.6*, ADAM10 inh 2, NPR2 activator -14, ADAM10 ctr 16 and ADAM17 confirm 10*.
Screening S=C(NCc1ccco1)Nc1ccc(Cl)c(Cl)c1 returned NPR1 activator 4, ADAM17 inh 10.0*, ADAM10 inh 11, NPR2 activator 2, ADAM10 ctr 5 and ADAM17 confirm 7.
Screening C[C@H](O)[C@@H]1C(=O)N2CCc3c([nH]c4ccccc34)[C@@H]2C[C@@H]1N(C)C(=O)OCc1ccccc1 returned NPR1 activator 1, ADAM17 inh -77, ADAM10 inh -307 and NPR2 activator 5.
`O=S(=O)(Cc1ccc(Cl)cc1)C1CCCCC1O` (centres undefined) gave NPR1 activator 3, ADAM17 inh 11*, ADAM10 inh 7, NPR2 activator 0, ADAM10 ctr -11 and ADAM17 confirm -3.
Fc1ccc(NCc2n[nH]c(=S)n2Cc2ccccc2)cc1 was read as NPR1 activator -4, ADAM17 inh 11*, ADAM10 inh 16, NPR2 activator 1, ADAM10 ctr 11 and ADAM17 confirm 9.
Cc1ccc(NS(=O)(=O)c2cc([N+](=O)[O-])ccc2NNC(=S)Nc2cc(C)ccc2C)c(C)c1 was read as NPR1 activator 1, ADAM17 inh 10*, ADAM10 inh 20*, NPR2 activator 9, ADAM10 ctr 34* and ADAM17 confirm 22*.
Screening CCc1ccc(N2CC(C(=O)Nc3ccc(C)c(S(=O)(=O)N4CCOCC4)c3)CC2=O)cc1 (centres undefined) returned NPR1 activator -3, ADAM17 inh 9.8*, ADAM10 inh 7, NPR2 activator -6, ADAM10 ctr 2 and ADAM17 confirm 3.
Screening O=C(CSc1nc(Nc2ccccc2)nc(N2CCOCC2)n1)Nc1cccc([N+](=O)[O-])c1 returned NPR1 activator 13, ADAM17 inh 10*, ADAM10 inh 15, NPR2 activator 15, ADAM10 ctr 38* and ADAM17 confirm 22*.
C[C@@H]1CC=C[C@H]2[C@H]1C(=O)N(Cc1ccccc1)[C@H]2c1ccc(-c2ccc(F)cc2)cc1F was read as NPR1 activator 4, ADAM17 inh -5, ADAM10 inh -8 and NPR2 activator 1.
